An excerpt weighted towards active compounds, which were near 2.3% of everything screened.
Coupling enz = counter-screen for Giardia aldolase inhibitors: coupling enzyme system. 290,000 compounds, 0.67% hits. coupling enzyme system counterscreen, AmpLite Red fluorescence. activity change, negative = inhibition, % at 58.2 µM, hits read low; in the data active = activity change below about -30%
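Activity here indicates interference with the coupling reaction, not aldolase inhibition. Compounds at 57.5 uM final met coupling enzymes for 10 min at RT; substrate and AmpLite Red detection followed, with a 525/598 nm fluorescence read after 20 min.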
Tau fluor counter = counter-screen for tau fibril formation inhibitors. Potency, µM (top dose mostly 57.7 µM), without a hit: at the highest dose activity change, negative = decrease. 280,000 compounds, 0.93% hits. tau K18 P301L Alexa594 fluorescence, heparin fibrillization. AID 1463; also: potency is read from the fitted curve at half-maximal effect; nearly all actives have a fitted effect of over 55% in size
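Human tau K18 P301L (15 uM unlabeled, 0.24 uM Alexa 594-labeled) in 100 mM sodium acetate pH 7 with 20 uM heparin, 6 hr at 37 C. ThT 30 uM added, 1 hr ambient; Alexa 594 FP and total fluorescence read at 555/632 nm.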
Tau fibril ThT = inhibitors of human tau fibril formation, thioflavin T binding | P10636 | recombinant tau K18 P301L (four-repeat tau fragment), heparin-induced fibrillization, ThT fluorescence | Potency, µM (titrated, usually from 57.4 µM), without a hit: top-dose activity, negative = inhibition, hits mostly inhibitors | 270,000 compounds, 2.1% hits; also: potency is read from the fitted curve at half-maximal effect; nearly all actives have a fitted effect of over 55% in size
Target sequence (P10636 561-689 P618L limits assumed): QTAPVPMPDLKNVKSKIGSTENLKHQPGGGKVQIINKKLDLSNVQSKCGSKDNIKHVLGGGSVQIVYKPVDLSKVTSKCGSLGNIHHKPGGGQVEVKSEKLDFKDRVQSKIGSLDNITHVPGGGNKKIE
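Tau K18 P301L fragment (15 uM unlabeled plus 0.24 uM Alexa 594-labeled) in 100 mM sodium acetate pH 7 with compound, fibrillization induced by 20 uM heparin for 6 hr at 37 C. Thioflavin T (30 uM) added, fluorescence read after 1 hr (ex 450, em 510 nm).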
Tau fibril FP = blocks human tau fibril formation measured by polarization; AID 1468; P10636; Potency, µM (highest dose often 57.7 µM), for inactives: top-dose activity, negative = inhibition, usual class: inhibitors; K18 P301L tau heparin fibrillization, Alexa594 FP, 6 h; 280,000 compounds, 0.39% hits; also: potency is read from the fitted curve at half-maximal effect; nearly all actives have a fitted effect of over 55% in size
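Recombinant K18 P301L […], labeled with Alexa 594 at 0.24 uM over 15 uM unlabeled; heparin inducer 20 uM final; 37 C, 6 hr; FP endpoint.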
USP1-UAF1 inh = blocks the human USP1/UAF1 deubiquitinase complex; O94782; recombinant USP1/UAF1, Ub-Rhodamine cleavage fluorescence; Potency, µM (titrated, usually from 57.1 µM), inactives show at the top dose activity change, negative = inhibition, actives largely listed as inhibitors; 390,000 compounds, 0.23% hits; AID 743255; also: potency is read from the fitted curve at half-maximal effect; nearly all actives have a fitted effect of over 60% in size
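Step one: compound is pinned into 1nM USP1/UAF1 in HEPES pH 7.8 buffer with TCEP. Step two: 15 min room-temperature incubation. Step three: Ub-Rho (150nM final) starts cleavage, tracked by fluorescence over six one-minute reads.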
* = called active by the depositor; ? = inconclusive; · = no result shown; [ ] = dose if it differs, or a comment. Unless noted, calls follow the shape of the dose curve; as a rule, active = well fitted curve in the direction sought with a large enough effect; inconclusive = small, poorly fitted or top-dose-only effect, or another doubt; inactive = no such curve, though single readings can be large; an effect the other way counts as inactive or inconclusive. % is scaled to controls: 0 for no effect and ±100 for the full control effect.

SMILES | Coupling enz | Tau fluor counter | Tau fibril ThT | Tau fibril FP | USP1-UAF1 inh
COc1cccc(-c2ccc3c(N)c(C(=O)c4ccc(F)cc4)sc3n2)c1 | · | 3.16µM*[quencher] | ? | ? | ?
O=C(c1cc(C(F)(F)F)cc(C(F)(F)F)c1)N1CCC2(CC1)CCN(c1ccccn1)CC2 | -3.3 | · | · | · | ·
CCN(c1ccccc1)S(=O)(=O)c1nnc(NC(=O)COc2ccccc2F)s1 | · | -21.1% | 4.47µM* | ? | -23.7%
CCc1ccccc1NC(=O)c1cc(S(=O)(=O)N2CCCC2)cn1C | · | -12.2% | -10.5% | 0.1% | -20.7%
CC(C)OC(=O)CN1C(=O)S/C(=C/c2ccc(N3CCCCC3)o2)C1=O | -37.8* | -8.2% | ? | 17.6% | ?
CC(C)CCNC(=O)C(CC(C)C)NC(=O)C1OC1C(=O)O (configuration not stated) | 0.6 | · | · | · | ·
CC(C)OCCCNC1=C(Cl)C(=O)c2ccccc2C1=O | -10.3 | ? | 12.6µM* | 7.2% | ?
Nc1c(-c2nc(-c3ccncc3)no2)nnn1CC(=O)Nc1ccccc1 | · | -2.7% | 3.6% | -1.9% | -17.0%
Cc1ccc2c(c1)/C(=N/OS(=O)(=O)c1ccccc1)CCS2 | · | · | · | · | -20.5%
COc1ccc(/C=N/OCC(=O)N=Nc2c(O)[nH]c3ccc(Br)cc23)cc1OC | -3.4 | ? | 17.8µM* | ? | -22.9%
COc1cc(/C=C2\C(=N)N3N=CSC3=NC2=O)ccc1OS(=O)(=O)c1ccccc1[N+](=O)[O-] | 7.2 | · | · | · | 1.9%
NC(=S)n1[nH]c(-c2ccc([N+](=O)[O-])cc2)c(N=Nc2ccc(Cl)cc2)c1=O | -1.0 | ? | 3.98µM* | 9.2% | -26.7%
COc1cc(O)c2c(c1)oc(=O)c1c3cc(O)c(O)cc3oc21 | -17.2 | · | · | · | ·
COc1cccc(-c2cc(C(=O)Nc3c(C)nn(Cc4ccccc4Cl)c3C)no2)c1 | · | -8.9% | -7.3% | 3.2% | -22.1%
Cc1cc(NC(=O)c2cc3cccc([N+](=O)[O-])c3[nH]2)ccc1F | -14.1 | 25.1µM*[quencher] | · | ? | -14.9%
O=C(O)c1cc(-c2ccc(/C=C3/SC(=S)N(Cc4ccccc4)C3=O)o2)ccc1Cl | -1.7 | 1.9% | 10µM* | -6.2% | 25.1µM*
CCOc1ccc(Nc2nnc(-n3nc(C)cc3C)c3ccccc23)cc1 | · | ? | ? | 8.0% | -21.4%
Cc1nc2c(cc(Oc3ccc(S(=O)(=O)N4CCOCC4)cn3)c3ccsc32)s1 | -40.4* | -18.0% | 6.8% | 8.7% | -18.0%
Fc1ccc(/C=N/c2c(-c3ccc(F)cc3)nc3n2CCS3)cc1 | 1.6 | -26.5% | ? | 1.6% | 1.3%
COc1ccccc1C=CC(=O)C=Cc1ccccc1OC | · | · | · | · | -16.0%
CC(C)COc1ccc(C(=O)Nc2cccc(-c3nc4ccccc4[nH]3)c2)cc1 | · | 7.94µM*[quencher] | ? | 20µM* | -15.0%
CCOc1ccccc1NC(=O)N1CCN(S(=O)(=O)c2ccc3c(ccn3C)c2)CC1 | · | -24.8% | -7.6% | 6.4% | -23.0%
Cc1ccc(CNc2oc(C)nc2C#N)cc1 | 2.8 | 11.2µM*[quencher] | ? | ? | -9.7%
O=[N+]([O-])c1ccc2nc(/C=C/c3ccc(Cl)cc3)[nH]c2c1 | -16.3 | ? | 12.6µM* | -1.5% | -3.0%
O=C(CSC1=Nc2ccccc2C2=NC(CCC(=O)NC3CCCCC3)C(=O)N12)Nc1cccc(Cl)c1 (configuration not stated) | · | -25.4% | -12.2% | 1.7% | -17.8%
COc1ccc(C(=O)/C=C/c2ccc(C)cc2)c(OC(=O)c2ccc([N+](=O)[O-])cc2)c1 | -1.7 | ? | 3.55µM* | 8.6% | -7.7%
CCc1cccc(C)c1NC(=O)CSc1n[nH]c(-c2ccccc2)n1 | · | 3.3% | 4.7% | 1.5% | -20.2%
Nc1c(Cl)cc2c(c1Oc1ccccc1)C(=O)c1ccccc1C2=O | 4.7 | 14.1µM*[quencher] | ? | 6.7% | ?
COc1ccccc1NC(=O)c1ccc([N+](=O)[O-])o1 | · | · | · | · | -21.8%
